Active and inactive are the calls of the source. How the source made its calls: active means hit-call score of the fitted dose curve at least 0.9, where 1 is the maximum; inactive means score below 0.9.
What was measured:
[1] = ATG_GLI_CIS: Attagene CIS-FACTORIAL HepG2 Assay for human Zinc Finger Protein GLI1 (AID 2282945); details: HepG2, Attagene cis-factorial reporter mRNA, GLI element; actives raise or lower the signal
Method in brief: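 Transiently transfected HepG2 cells report endogenous transcription factor activity via cis-element-driven reporter units. After 24 h compound exposure, reporter mRNA was measured by RT-PCR with capillary electrophoresis; bidirectional fitting against DMSO baseline.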

[2] = target: Bile acid receptor (Homo sapiens) (UniProt Q96RI1); test: ATG_IR1_CIS: Attagene CIS-FACTORIAL HepG2 Assay for human Nuclear Receptor Subfamily 1 Group H Member 4 (NR1H4), IR1 submotif (AID 2282946); details: IR1 reporter transcription, actives raise or lower the signal
Method in brief: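 HepG2 cells transiently transfected with multiple cis-promoter-driven reporter units to measure endogenous transcription factor activity; 24 h exposure. Reporter mRNA read by RT-PCR, FAM labelling, HpaI digestion and capillary electrophoresis. Bidirectional fit versus DMSO.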

[3] = ATG_GRE_CIS: Attagene CIS-FACTORIAL HepG2 Assay for human Glucocorticoid Response Elements (GRE) (AID 2282947); details: HepG2 GRE cis-reporter, Attagene multiplex mRNA; actives raise or lower the signal
Method in brief: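 Endogenous transcription factor activity is read through cis-element reporter constructs transiently transfected into HepG2 cells. After 24 h treatment, labelled RT-PCR products are resolved by capillary electrophoresis; DMSO sets baseline for bidirectional curve fitting.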

[4] = ATG_ISRE_CIS: Attagene CIS-FACTORIAL HepG2 Assay for human Interferon Regulatory Factor 1 (IRF1) binding to an Interferon-Stimulated Response Element (ISRE) (AID 2282948); details: HepG2 ISRE cis-reporter (Attagene), mRNA transcription readout; actives raise or lower the signal
Method in brief: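 Transfected HepG2 (multiple reporter transcription units, cis elements) dosed 24 h. RNA → oligo(dT) RT → PCR → 6-FAM primer extension → HpaI → CE. DMSO = negative control/baseline.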

[5] = ATG_M_32_CIS: Attagene CIS-FACTORIAL HepG2 Assay for M32 Transcription Factor (Internal Marker) (AID 2282949); details: HepG2 Attagene cis-factorial M32 reporter, mRNA; actives raise or lower the signal;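 further: background control marker of the multiplexed CIS panel rather than a real target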
Method in brief: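 Following 24 h chemical exposure of HepG2 cells transiently expressing cis-promoter reporter constructs, reporter transcript levels were determined by RT-PCR with fluorescent labelling and capillary electrophoresis, then fitted bidirectionally against DMSO.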

[6] = ATG_M_06_CIS: Attagene CIS-FACTORIAL HepG2 Assay for M06 Transcription Factor (Internal Marker) (AID 2282950); details: HepG2 Attagene CIS-FACTORIAL M06 internal marker reporter; actives raise or lower the signal
Method in brief: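 Measured 24 h post-dosing in transiently transfected HepG2 cells, this internal-marker endpoint reports reporter mRNA via RT-PCR with fluorescent primer extension and capillary electrophoresis. DMSO served as negative control and baseline for bidirectional fitting.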

[7] = target: Hypoxia-inducible factor 1-alpha (Homo sapiens) (UniProt Q16665); test: ATG_HIF1a_CIS: Attagene CIS-FACTORIAL HepG2 Assay for human Hypoxia Inducible Factor 1 (HIF1A) (AID 2282951); details: HepG2 Attagene cis-factorial HIF1a reporter transcription; actives raise or lower the signal
Method in brief: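 Activity is fitted in both directions relative to DMSO. Reporter transcripts are read by RT-PCR, fluorescent primer extension and capillary electrophoresis after 24 h chemical treatment. The cells are HepG2 carrying transiently transfected cis-element-driven reporter units responding to endogenous factors.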

[8] = target: Hepatocyte nuclear factor 6 (Homo sapiens) (UniProt Q9UBC0); test: ATG_HNF6_CIS: Attagene CIS-FACTORIAL HepG2 Assay for human Hepatocyte Nuclear Factor 6 (HNF6) (AID 2282952); details: HepG2 Attagene cis-factorial HNF6 reporter transcription; actives raise or lower the signal
Method in brief: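 HepG2 cells transiently transfected with cis-element-driven multiple reporter transcription units, dosed 24 h; reporter mRNA quantified by RT-PCR, FAM primer extension, HpaI digestion and capillary electrophoresis; bidirectional fit versus DMSO baseline.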

[9] = target: Heat shock factor protein 1 (Homo sapiens) (UniProt Q00613); test: ATG_HSE_CIS: Attagene CIS-FACTORIAL HepG2 Assay for human Heat Shock Transcription Factor 1 (HSE) (AID 2282953); details: HepG2 HSE cis-reporter, Attagene RNA transcription; actives raise or lower the signal
Method in brief: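 Reporter mRNA induction in HepG2 is measured 24 h after dosing, using transiently transfected multiplexed cis-regulated reporter units. Signal comes from capillary electrophoresis of labelled RT-PCR products, with DMSO as negative control.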

[10] = ATG_MRE_CIS: Attagene CIS-FACTORIAL HepG2 Assay for human Metal Responsive Element (MRE) (AID 2282954); details: HepG2 MRE cis-reporter transcription, Attagene multiplex; actives raise or lower the signal
Method in brief: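 Fluorescent reporter fragments separated by capillary electrophoresis give mRNA induction for the MRE unit after 24 h treatment of transfected HepG2 cells. Endogenous transcription-factor activity is read; DMSO serves as negative control and baseline.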

Heat shock factor protein 1 (Homo sapiens), sequence (Q00613 whole entry, looked up): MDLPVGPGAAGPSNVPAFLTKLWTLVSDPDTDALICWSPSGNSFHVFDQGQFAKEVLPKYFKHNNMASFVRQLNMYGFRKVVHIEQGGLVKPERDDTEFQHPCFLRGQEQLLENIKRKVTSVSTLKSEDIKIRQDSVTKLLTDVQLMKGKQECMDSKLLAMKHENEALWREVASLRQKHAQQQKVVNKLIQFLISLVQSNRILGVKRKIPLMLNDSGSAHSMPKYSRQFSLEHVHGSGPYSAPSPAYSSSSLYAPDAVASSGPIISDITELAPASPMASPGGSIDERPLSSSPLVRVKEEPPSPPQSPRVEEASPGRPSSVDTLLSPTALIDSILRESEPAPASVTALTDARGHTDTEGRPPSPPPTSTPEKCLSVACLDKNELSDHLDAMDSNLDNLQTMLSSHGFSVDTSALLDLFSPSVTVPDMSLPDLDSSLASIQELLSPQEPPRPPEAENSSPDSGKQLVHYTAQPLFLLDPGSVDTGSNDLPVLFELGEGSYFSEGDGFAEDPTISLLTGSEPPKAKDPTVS
Hypoxia-inducible factor 1-alpha (Homo sapiens), sequence (Q16665 whole entry, looked up): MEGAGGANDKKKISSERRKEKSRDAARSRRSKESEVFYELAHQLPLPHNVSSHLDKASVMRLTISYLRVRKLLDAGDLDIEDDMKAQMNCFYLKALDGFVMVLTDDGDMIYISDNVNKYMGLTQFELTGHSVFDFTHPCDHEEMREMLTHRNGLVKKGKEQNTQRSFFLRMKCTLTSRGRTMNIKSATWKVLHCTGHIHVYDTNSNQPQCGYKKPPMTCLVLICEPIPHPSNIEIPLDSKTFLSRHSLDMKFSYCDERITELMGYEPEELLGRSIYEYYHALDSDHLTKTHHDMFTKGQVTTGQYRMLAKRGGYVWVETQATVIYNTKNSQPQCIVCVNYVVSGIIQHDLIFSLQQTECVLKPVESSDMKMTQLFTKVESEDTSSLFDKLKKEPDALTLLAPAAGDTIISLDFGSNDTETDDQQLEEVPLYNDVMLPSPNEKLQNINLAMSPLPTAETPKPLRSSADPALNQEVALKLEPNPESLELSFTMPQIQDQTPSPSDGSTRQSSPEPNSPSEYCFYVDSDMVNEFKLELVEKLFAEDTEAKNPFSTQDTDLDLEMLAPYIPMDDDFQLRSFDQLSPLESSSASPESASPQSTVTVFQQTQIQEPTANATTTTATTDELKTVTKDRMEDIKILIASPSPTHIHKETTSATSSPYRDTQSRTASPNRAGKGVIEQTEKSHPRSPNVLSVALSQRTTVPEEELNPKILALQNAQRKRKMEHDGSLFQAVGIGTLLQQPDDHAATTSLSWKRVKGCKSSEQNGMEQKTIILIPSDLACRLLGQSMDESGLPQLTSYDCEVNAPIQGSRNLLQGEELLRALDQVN
Hepatocyte nuclear factor 6 (Homo sapiens), sequence (Q9UBC0 whole entry, looked up): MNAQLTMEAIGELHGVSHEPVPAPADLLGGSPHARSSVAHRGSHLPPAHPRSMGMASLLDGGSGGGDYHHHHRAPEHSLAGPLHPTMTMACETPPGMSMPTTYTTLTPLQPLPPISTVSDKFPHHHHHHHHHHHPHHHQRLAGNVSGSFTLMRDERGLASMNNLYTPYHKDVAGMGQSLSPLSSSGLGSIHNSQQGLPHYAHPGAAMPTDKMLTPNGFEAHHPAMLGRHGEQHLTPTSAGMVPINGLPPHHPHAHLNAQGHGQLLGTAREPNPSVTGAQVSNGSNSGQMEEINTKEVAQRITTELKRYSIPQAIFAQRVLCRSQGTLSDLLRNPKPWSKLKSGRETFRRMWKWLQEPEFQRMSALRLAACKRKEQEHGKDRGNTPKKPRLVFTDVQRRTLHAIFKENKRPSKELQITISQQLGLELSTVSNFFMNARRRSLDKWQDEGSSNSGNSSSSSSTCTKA
Bile acid receptor (Homo sapiens), sequence (Q96RI1 whole entry, looked up): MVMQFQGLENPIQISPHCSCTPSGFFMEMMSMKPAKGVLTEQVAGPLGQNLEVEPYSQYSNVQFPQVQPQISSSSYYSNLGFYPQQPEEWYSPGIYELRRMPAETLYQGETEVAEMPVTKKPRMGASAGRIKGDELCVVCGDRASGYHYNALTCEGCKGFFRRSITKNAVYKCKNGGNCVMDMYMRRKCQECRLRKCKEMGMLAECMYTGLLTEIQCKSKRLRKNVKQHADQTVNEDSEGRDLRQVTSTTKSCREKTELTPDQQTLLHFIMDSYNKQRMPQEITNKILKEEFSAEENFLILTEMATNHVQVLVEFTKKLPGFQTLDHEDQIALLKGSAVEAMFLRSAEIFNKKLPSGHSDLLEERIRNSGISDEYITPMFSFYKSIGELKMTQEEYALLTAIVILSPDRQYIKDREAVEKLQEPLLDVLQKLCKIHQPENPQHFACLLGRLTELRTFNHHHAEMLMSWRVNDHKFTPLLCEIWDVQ

Compound | outcome [1] | outcome [2] | outcome [3] | outcome [4] | outcome [5] | outcome [6] | outcome [7] | outcome [8] | outcome [9] | outcome [10] | AC50 [4] | AC50 [9] | AC50 [10] | AC50 [1] | AC50 [5] | AC50 [2] | AC50 [7] | AC50 [3] | AC50 [8]
CCC(C)C(=O)OC (stereo not given) | inactive | inactive | inactive | inactive | inactive | inactive | inactive | inactive | inactive | inactive |  |  |  |  |  |  |  |  | 
O=C(O)c1ccc2c(c1)C(=O)OC2=O | inactive | inactive | inactive | inactive | inactive | inactive | inactive | inactive | inactive | inactive |  |  |  |  |  |  |  |  | 
CCOC(=O)c1ccccc1C | inactive | inactive | inactive | inactive | inactive | inactive | inactive | inactive | inactive | inactive |  |  |  |  |  |  |  |  | 
CCCCNS(=O)(=O)c1ccccc1 | inactive | inactive | inactive | inactive | inactive | inactive | inactive | inactive | inactive | inactive |  |  |  |  |  |  |  |  | 
CCc1cccc(C)c1N(C(=O)CS(=O)(=O)O)C(C)COC (stereo not given) | inactive | inactive | inactive | inactive | inactive | inactive | inactive | inactive | inactive | inactive |  |  |  |  |  |  |  |  | 
CCC1(C)C(=O)N(Cl)C(=O)N1Cl (stereo not given) | inactive | inactive | inactive |  | inactive | inactive | inactive | inactive |  |  | 49.4 µM (active) | 52.1 µM (active) | 61.4 µM (active) |  |  |  |  |  | 
N#Cc1ccc(C(c2ccc(C#N)cc2)n2cncn2)cc1 | inactive | inactive | inactive | inactive | inactive | inactive | inactive | inactive | inactive | inactive |  |  |  |  |  |  |  |  | 
COC(=O)c1ccccc1C | inactive | inactive | inactive | inactive | inactive | inactive | inactive | inactive | inactive | inactive |  |  |  |  |  |  |  |  | 
CC1(C)C(=O)N(CO)C(=O)N1CO | inactive | inactive | inactive | inactive | inactive | inactive | inactive | inactive | inactive | inactive |  |  |  |  |  |  |  |  | 
CCOC(=O)[C@H](O)[C@@H](O)C(=O)OCC | inactive | inactive | inactive | inactive | inactive | inactive | inactive | inactive | inactive | inactive |  |  |  |  |  |  |  |  | 
CC1CCC(=O)C1=O (stereo not given) | inactive | inactive | inactive | inactive | inactive | inactive | inactive | inactive | inactive | inactive |  |  |  |  |  |  |  |  | 
C=CC(=O)O[C@H]1C[C@@H]2CC[C@@]1(C)C2(C)C |  | inactive | inactive | inactive |  | inactive | inactive | inactive |  | inactive |  | 161 µM (active) |  | 186 µM (active) | 150 µM (active) |  |  |  | 
CC(C)(C)C1CCC(=O)CC1 | inactive | inactive | inactive | inactive | inactive | inactive | inactive | inactive |  | inactive |  | 156 µM (active) |  |  |  |  |  |  | 
CCCCC(=O)O | inactive | inactive | inactive | inactive | inactive | inactive | inactive | inactive | inactive | inactive |  |  |  |  |  |  |  |  | 
CCC(C)C(=O)OCCc1ccccc1 (stereo not given) | inactive | inactive | inactive | inactive | inactive | inactive | inactive | inactive | inactive | inactive |  |  |  |  |  |  |  |  | 
CCCCC1C(=O)N(c2ccccc2)N(c2ccccc2)C1=O | inactive | inactive | inactive | inactive | inactive | inactive | inactive | inactive | inactive | inactive |  |  |  |  |  |  |  |  | 
CCOc1ccc(NC(N)=O)cc1 | inactive | inactive | inactive | inactive | inactive | inactive | inactive | inactive | inactive | inactive |  |  |  |  |  |  |  |  | 
Cc1cc(=O)[nH]c(=O)[nH]1 | inactive | inactive | inactive | inactive | inactive | inactive | inactive | inactive | inactive | inactive |  |  |  |  |  |  |  |  | 
CCCCCCCC(=O)OCC(COC(=O)CCCCCCC)OC(=O)CCCCCCC | inactive | inactive | inactive | inactive | inactive | inactive | inactive | inactive | inactive | inactive |  |  |  |  |  |  |  |  | 
Cn1cccc1 | inactive | inactive | inactive | inactive | inactive | inactive | inactive | inactive | inactive | inactive |  |  |  |  |  |  |  |  | 
C1CCSC1 | inactive | inactive | inactive | inactive | inactive | inactive | inactive | inactive | inactive | inactive |  |  |  |  |  |  |  |  | 
O=C(Cl)c1c(Cl)c(Cl)c(C(=O)Cl)c(Cl)c1Cl | inactive | inactive | inactive | inactive | inactive | inactive | inactive | inactive | inactive | inactive |  |  |  |  |  |  |  |  | 
CC/C=C\C/C=C\C/C=C\CCCCCCCC(=O)OC | inactive |  | inactive | inactive | inactive | inactive |  | inactive |  | inactive |  | 74.9 µM (active) |  |  |  | 25.7 µM (active) | 34 µM (active) |  | 
Cc1cc(C)n(CO)n1 | inactive | inactive | inactive | inactive | inactive | inactive | inactive | inactive | inactive | inactive |  |  |  |  |  |  |  |  | 
CCCCCCCCC(CO)CCCCCC (stereo not given) | inactive | inactive |  | inactive | inactive | inactive | inactive |  | inactive |  |  |  | 158 µM (active) |  |  |  |  | 126 µM (active) | 172 µM (active)

— PubChem BioAssay (EPA / NIEHS)
